“And” between values parts separate entries of the source, which are not always exact repeats. Identical values can stand only once. Records with an inconclusive call do not appear. The source made the active and inactive calls. Unless noted, the call rests on the fitted dose curve.
Columns and labels:
[1] = molecular target: Androgen receptor (Homo sapiens) (UniProt P10275); test: qHTS assay for small molecule agonists of androgen receptor signaling (AID 588515; active means well fitted curve in the direction sought with a large enough effect in the signal ratio, with a control signal flat; the % refers to the signal ratio; further: on the % scale 0 is the no-effect control and ±100 the full control effect); details: AR-UAS-bla HEK293, beta-lactamase ratio, agonist 16 h; stronger effect = higher value
Summary of the method: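 Stimulation of an AR-responsive β-lactamase reporter in GripTite HEK293 cells was measured after 16 h compound exposure at 37 °C, via CCF4 fluorescence after 2 h RT. EC50 from Hill fits, normalized to R1881 at 30 nM.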

[2] = molecular target: Androgen receptor (Homo sapiens) (UniProt P10275); test: qHTS assay for small molecule antagonists of androgen receptor signaling (AID 588516; active means well fitted curve in the direction sought with a large enough effect in the signal ratio, with a control signal flat, not every such curve was filed as active; the % refers to the signal ratio; further: on the % scale 0 is the no-effect control and ±100 the full control effect); details: AR-UAS-bla HEK293, beta-lactamase ratio, antagonist mode, 16 h; series mostly up to 76.8 µM
Summary of the method: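 AR-UAS-bla-GripTite HEK 293 cells (2000/well, 5 h at 37 C) received compound titrations, then R1881 at 10 nM final; after 16 h at 37 C, CCF4 dye 2 h RT, beta-lactamase fluorescence read; IC50 from Hill fits.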

[3] = molecular target: Bile acid receptor (Homo sapiens) (UniProt Q96RI1); test: qHTS assay for small molecule antagonists of farnesoid X receptor signaling (AID 588526); details: HEK293T FXR-UAS-bla, beta-lactamase ratio, antagonist mode; series mostly up to 76.7 µM; further: on the % scale 0 is the no-effect control and ±100 the full control effect
Summary of the method: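 Concentration-response titrations were fitted to the Hill equation for half-maximal inhibition and maximal response, with data normalised to 50 uM chenodeoxycholic acid and DMSO control wells. Cells: FXR-UAS-bla HEK293T, dialyzed FBS.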

[4] = qHTS assay for small molecule antagonists of peroxisome proliferator-activated receptor delta signaling (AID 588535; active means well fitted inhibition curve with a large enough effect in the signal ratio, with a control signal flat, not every such curve was filed as active; the % refers to the signal ratio;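 on max response: cells co-treated with a PPAR-delta agonist as stimulator during compound exposure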); details: HEK293T PPARd-UAS-bla, beta-lactamase FRET ratio, 18 h; 460 nm channel
Summary of the method: (§1)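 Compounds tested in titration on PPAR-delta-UAS-bla HEK293T cells grown in charcoal/dextran-stripped serum (2%); beta-lactamase activity read via CCF4 emission at 460 and 530 nm.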

[5] = molecular target: Peroxisome proliferator-activated receptor delta (Homo sapiens) (UniProt Q03181); test: as above; details: HEK293T PPARd-UAS-bla, beta-lactamase FRET ratio, 18 h; series mostly up to 76.7 µM
Summary of the method: as §1

[6] = qHTS assay for small molecule agonists of the antioxidant response element (ARE) signaling pathway (AID 651741; active means well fitted activation curve with a large enough effect in the signal ratio; the % refers to the signal ratio; further: % of control where 0% means no effect); details: HepG2 ARE-bla reporter, beta-lactamase FRET ratio, 16 h; series mostly up to 96 µM
Summary of the method: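 Beta-lactamase reporter expression driven by the antioxidant response element in HepG2 cells was detected by fluorescence with LiveBLAzer B/G FRET substrate (2 h, room temperature) following 16 h compound treatment at 37 C.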

[7] = qHTS assay for small molecule activators of the nuclear factor-kappa B (NF-kB) signaling pathway (AID 651749; active means well fitted activation curve with a large enough effect in the signal ratio; the % refers to the signal ratio; further: % of control where 0% means no effect); details: NF-kB-bla ME-180 cells, beta-lactamase FRET ratio, 16 h; activation: stronger effect = higher value
Summary of the method: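 Beta-lactamase reporter expression, controlled by NF-kB response elements in ME-180 cells, was quantified fluorometrically via FRET disruption; cells at 2,000/well had been incubated with 23 nL test compound for 16 hr.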

[8] = qHTS assay for small molecule activators of the human pregnane X receptor (PXR) signaling pathway (AID 720659; call rule not given here; further: 0% is about no effect); details: DPX-2 HepG2 CYP3A4-luciferase, 24 h; series mostly up to 92.3 µM
[9] = molecular target: Bile acid receptor (Homo sapiens) (UniProt Q96RI1); test: qHTS assay for small molecule agonists of farnesoid X receptor signaling (AID 588527); details: HEK293T FXR-UAS-bla, beta-lactamase ratio, 16 h; activation: stronger effect = higher value;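 further: 0% = vehicle basal and 100% = reference agonist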
Summary of the method: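 Agonist-mode beta-lactamase reporter in GeneBLAzer FXR-UAS-bla HEK293T cells, titration up to 92 uM, 16 h exposure at 37 C, CCF4 fluorescence. Response scaled to DMSO (0%) and 100 uM chenodeoxycholic acid (100%), then Hill-fitted for EC50 and efficacy.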

[10] = molecular target: Vitamin D3 receptor (Homo sapiens) (UniProt P11473); test: qHTS assay for small molecule agonists of vitamin D receptor signaling (AID 588543); details: HEK293T VDR-UAS-bla, beta-lactamase ratio, 16 h; series mostly up to 76.8 µM;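 further: 0% = DMSO basal and 100% = reference agonist control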
Summary of the method: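 GeneBLAzer VDR-UAS-bla HEK293T cells in 2% charcoal-stripped FBS medium were dosed with compound titrations for 16 h at 37 °C; CCF4 β-lactamase readout (405 nm ex, 460/530 nm em). EC50 and efficacy from Hill fits, normalized to 50 nM calcitriol (100%) and DMSO (0%).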

[11] = molecular target: Thyroid hormone receptor beta (Homo sapiens) (UniProt P10828); test: qHTS assay for small molecule antagonists of thyroid hormone receptor beta signaling (AID 588547; active means well fitted inhibition curve with a large enough effect in the signal ratio, with a control signal flat, not every such curve was filed as active; the % refers to the signal ratio;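 further: cells stimulated with 0.4 nM T3 agonist during compound exposure; on the % scale 0 is the no-effect control and ±100 the full control effect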); details: TR-UAS-bla HEK293, beta-lactamase ratio, antagonist mode, 18 h
Summary of the method: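 TR-UAS-bla GripTite HEK293 cells in 2% charcoal/dextran FBS medium were preincubated 4 h at 37 C, given compound (0.59 nM to 92 uM) plus 0.4 nM T3 (final) for 18 h, then CCF4 for 2 h at RT; Hill fit gave IC50.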

[12] = molecular target: Mitogen-activated protein kinase 10 (Mus musculus) (UniProt Q61831); test: JNK3 AlphaScreen Assay (AID 530; active means well fitted curve in either direction with a large enough effect, not every such curve was filed as active); details: JNK3 lysate, c-Jun phosphorylation; series mostly up to 57.1 µM
Summary of the method: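 Biotinylated GST-cJun(1-79) served as substrate for JNK3 in HepG2 lysates stimulated with IL-1beta and TNF-alpha. ATP was 10 uM final, pH 7.6. Ser73 phosphorylation was quantified by AlphaScreen (680 nm excitation).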

[13] = molecular target: 3',5'-cyclic-AMP phosphodiesterase 4B (Homo sapiens) (UniProt Q07343); test: qHTS Assay for Inhibitors of PDE-IV (AID 607; active means well fitted activation curve with a large enough effect in the main read-out, with a control signal flat, not every such curve was filed as active; further: % of control where 0% means no effect); details: HEK293 ACTOne CNG channel cells, membrane potential fluorescence; series mostly up to 22.9 µM
Summary of the method: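 Cell-based read-out of cAMP via a modified cyclic nucleotide-gated channel and membrane potential dye (535/590 nm) in HEK293 cells expressing PDE4 endogenously. Compounds tested up to 22.9 uM final; 100 uM RO 20-1724 reference.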

[14] = molecular target: Glucocorticoid receptor (Homo sapiens) (UniProt P04150); test: qHTS assay for small molecule agonists of glucocorticoid receptor signaling (AID 588532; active means well fitted curve in the direction sought with a large enough effect in the signal ratio, with a control signal flat; the % refers to the signal ratio;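 further: 100% = dexamethasone at 0.1 µM and 0% = DMSO only wells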); details: HeLa MMTV-bla, beta-lactamase ratio, agonist, 18 h; activation: stronger effect = higher value, percent of dexamethasone control, DMSO zero
Summary of the method: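 Titration series, up to 92 uM, applied to GRE-bla HeLa cells for 18 h at 37 C. Detection by CCF4 FRET substrate after 2 h at RT.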

[15] = Confirmation and Secondary Assay for Modulators of Hemoglobin Beta Chain Splicing at IVS2 654 locus (AID 910; active means well fitted curve in the direction sought with a large enough effect; an effect the other way counts as inactive or inconclusive;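 further: per-well total GFP intensity by laser scanning cytometry after 2-day treatment; % of control where 0% means no effect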); details: HeLa EGFP-654 splicing reporter, GFP fluorescence, 48 h; series mostly up to 46.1 µM
Summary of the method: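 HeLa cells stably carrying EGFP interrupted by mutant beta-globin IVS2-654 intron (CMV-driven) were treated with compound for 2 days at 37C; corrected splicing was scored as total peak GFP intensity per well (488 nm excitation, 500-520 nm emission).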

[16] = molecular target: Ubiquitin carboxyl-terminal hydrolase 1 (Homo sapiens) (UniProt O94782); test: Inhibitors of USP1/UAF1: Pilot qHTS (AID 504865; active means well fitted curve in the direction sought with a large enough effect; an effect the other way counts as inactive or inconclusive;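 further: rhodamine fluorescence freed from ubiquitin-rhodamine substrate followed over time; top concentration of the series differs between compounds; on the % scale 0 is the no-effect control and ±100 the full control effect; nearly all actives have a fitted effect of over 35% in size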); details: purified USP1/UAF1, Ub-rhodamine cleavage fluorescence; series mostly up to 114 µM
Summary of the method: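 USP1/UAF1 complex (1nM) preincubated with compound 15 min at room temperature, then Ub-Rho substrate (150nM final) added. Fluorescence read kinetically at 480/540 nm, 6 reads every 60 seconds. Buffer: 50mM HEPES pH 7.8, 0.5mM EDTA, 0.1 mg/ml BSA, 1mM TCEP, 0.01% Tween-20.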

[17] = molecular target: Cytochrome P450 2D6 (Homo sapiens) (UniProt P10635); test: qHTS Assay for Inhibitors and Substrates of Cytochrome P450 2D6 (AID 891; active means well fitted curve in the direction sought with a large enough effect; an effect the other way counts as inactive or inconclusive;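 further: luciferin methyl ether substrate demethylated by CYP2D6 with NADPH regeneration; on the % scale 0 is the no-effect control and ±100 the full control effect; nearly all actives have a fitted effect of over 60% in size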); details: recombinant CYP2D6, luciferin-ME EGE luminescence; series mostly up to 57.1 µM
Summary of the method: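 Luminescent read-out of luciferin formed by 5 nM human CYP2D6 demethylating 30 uM Luciferin-ME EGE (Km level) over 60 min at room temperature after NADPH regeneration addition. Data normalized to full inhibition by 1.43 uM quinidine.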

[18] = molecular target: Cytochrome P450 2C19 (Homo sapiens) (UniProt P33261); test: qHTS Assay for Inhibitors and Substrates of Cytochrome P450 2C19 (AID 899; active means well fitted curve in the direction sought with a large enough effect; an effect the other way counts as inactive or inconclusive; further: on the % scale 0 is the no-effect control and ±100 the full control effect; nearly all actives have a fitted effect of over 60% in size); details: recombinant CYP2C19, luciferin-H EGE luminescence; series mostly up to 57.1 µM
Summary of the method: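 NADPH-dependent conversion of Luciferin-H EGE (10uM, at KM) by 5nM enzyme in 50mM KPO4, 60 min at 37C following 10 min compound preincubation. Stopped with luciferin detection buffer; luminescence read after 20 min.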

[19] = molecular target: Cytochrome P450 3A4 (Homo sapiens) (UniProt P08684); test: qHTS Assay for Inhibitors and Substrates of Cytochrome P450 3A4 (AID 884; active means well fitted curve in the direction sought with a large enough effect; an effect the other way counts as inactive or inconclusive; further: potency means the concentration at half of the fitted maximal effect; nearly all actives have a fitted effect of over 50% in size); details: recombinant CYP3A4, Luciferin-PPXE luminescence; series mostly up to 57.1 µM
Summary of the method: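 Luminescent readout of luciferin produced by CYP3A4 (20 nM) dealkylation of Luciferin-PPXE, 25 uM (its KM). NADPH-driven reaction ran 60 min at RT after 10 min compound preincubation; data scaled to 57 uM ketoconazole as 100% inhibition.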

[20] = molecular target: Cytochrome P450 3A4 (Homo sapiens) (UniProt P08684); test: qHTS Assay for Activators of Cytochrome P450 3A4 (AID 885; active means well fitted curve in the direction sought with a large enough effect; an effect the other way counts as inactive or inconclusive; further: nearly all actives have a fitted effect of over 65% in size); details: recombinant CYP3A4, Luciferin-PPXE luminescence, 60 min; series mostly up to 57.1 µM
Summary of the method: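 Luminescent readout of luciferin formed from 25 uM Luciferin-PPXE (KM level) by 20 nM CYP3A4 in 200 mM KPO4, with 60 min NADPH-driven reaction at room temperature after 10 min compound exposure. Ketoconazole (57 uM) defined 100% inhibition.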

Androgen receptor (Homo sapiens), sequence (P10275 whole entry, looked up): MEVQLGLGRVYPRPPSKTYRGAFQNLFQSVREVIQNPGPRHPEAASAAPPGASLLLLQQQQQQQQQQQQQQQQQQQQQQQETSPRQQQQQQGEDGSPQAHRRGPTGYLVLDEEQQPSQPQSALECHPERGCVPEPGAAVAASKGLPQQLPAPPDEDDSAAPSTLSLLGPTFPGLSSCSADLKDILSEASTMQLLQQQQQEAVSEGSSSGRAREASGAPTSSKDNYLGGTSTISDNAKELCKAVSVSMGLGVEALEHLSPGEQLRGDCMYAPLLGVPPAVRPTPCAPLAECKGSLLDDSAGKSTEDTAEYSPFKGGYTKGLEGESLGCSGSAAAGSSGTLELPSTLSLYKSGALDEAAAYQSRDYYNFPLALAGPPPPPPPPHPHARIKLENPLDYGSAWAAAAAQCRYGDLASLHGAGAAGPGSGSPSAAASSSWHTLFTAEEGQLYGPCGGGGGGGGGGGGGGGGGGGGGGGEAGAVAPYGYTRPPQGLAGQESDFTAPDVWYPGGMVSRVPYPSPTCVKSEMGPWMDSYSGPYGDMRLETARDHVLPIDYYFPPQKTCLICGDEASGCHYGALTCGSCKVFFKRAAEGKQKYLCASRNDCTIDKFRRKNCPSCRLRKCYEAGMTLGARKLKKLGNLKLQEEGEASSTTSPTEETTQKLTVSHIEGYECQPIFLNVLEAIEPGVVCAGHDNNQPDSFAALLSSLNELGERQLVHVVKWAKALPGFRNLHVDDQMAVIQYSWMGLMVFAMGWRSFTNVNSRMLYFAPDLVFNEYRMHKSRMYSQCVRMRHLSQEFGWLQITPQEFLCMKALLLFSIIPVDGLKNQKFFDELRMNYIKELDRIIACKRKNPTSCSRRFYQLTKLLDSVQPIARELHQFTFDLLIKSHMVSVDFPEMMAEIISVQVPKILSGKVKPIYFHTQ
Peroxisome proliferator-activated receptor delta (Homo sapiens), sequence (Q03181 whole entry, looked up): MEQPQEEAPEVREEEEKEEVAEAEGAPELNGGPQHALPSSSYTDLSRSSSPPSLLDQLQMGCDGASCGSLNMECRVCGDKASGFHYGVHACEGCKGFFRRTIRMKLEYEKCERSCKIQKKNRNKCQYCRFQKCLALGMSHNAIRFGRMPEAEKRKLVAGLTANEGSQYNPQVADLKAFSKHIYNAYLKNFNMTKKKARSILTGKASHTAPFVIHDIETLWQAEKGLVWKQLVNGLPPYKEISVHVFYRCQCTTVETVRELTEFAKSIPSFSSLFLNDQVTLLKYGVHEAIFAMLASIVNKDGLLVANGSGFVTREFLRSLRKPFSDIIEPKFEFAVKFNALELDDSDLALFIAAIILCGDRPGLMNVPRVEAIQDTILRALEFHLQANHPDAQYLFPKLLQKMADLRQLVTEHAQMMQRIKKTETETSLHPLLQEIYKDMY
Thyroid hormone receptor beta (Homo sapiens), sequence (P10828 whole entry, looked up): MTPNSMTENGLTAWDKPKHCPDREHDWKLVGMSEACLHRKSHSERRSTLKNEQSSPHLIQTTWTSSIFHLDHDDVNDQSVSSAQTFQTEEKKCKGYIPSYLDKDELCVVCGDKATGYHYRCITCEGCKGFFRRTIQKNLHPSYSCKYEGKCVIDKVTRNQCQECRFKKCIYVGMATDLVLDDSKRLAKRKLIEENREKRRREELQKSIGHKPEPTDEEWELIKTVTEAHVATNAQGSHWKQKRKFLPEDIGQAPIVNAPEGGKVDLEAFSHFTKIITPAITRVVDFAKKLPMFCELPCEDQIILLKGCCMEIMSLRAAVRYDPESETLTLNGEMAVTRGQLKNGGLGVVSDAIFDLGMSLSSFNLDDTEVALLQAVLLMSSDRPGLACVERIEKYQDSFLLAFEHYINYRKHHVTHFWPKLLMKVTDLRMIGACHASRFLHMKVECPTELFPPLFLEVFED
3',5'-cyclic-AMP phosphodiesterase 4B (Homo sapiens), sequence (Q07343 whole entry, looked up): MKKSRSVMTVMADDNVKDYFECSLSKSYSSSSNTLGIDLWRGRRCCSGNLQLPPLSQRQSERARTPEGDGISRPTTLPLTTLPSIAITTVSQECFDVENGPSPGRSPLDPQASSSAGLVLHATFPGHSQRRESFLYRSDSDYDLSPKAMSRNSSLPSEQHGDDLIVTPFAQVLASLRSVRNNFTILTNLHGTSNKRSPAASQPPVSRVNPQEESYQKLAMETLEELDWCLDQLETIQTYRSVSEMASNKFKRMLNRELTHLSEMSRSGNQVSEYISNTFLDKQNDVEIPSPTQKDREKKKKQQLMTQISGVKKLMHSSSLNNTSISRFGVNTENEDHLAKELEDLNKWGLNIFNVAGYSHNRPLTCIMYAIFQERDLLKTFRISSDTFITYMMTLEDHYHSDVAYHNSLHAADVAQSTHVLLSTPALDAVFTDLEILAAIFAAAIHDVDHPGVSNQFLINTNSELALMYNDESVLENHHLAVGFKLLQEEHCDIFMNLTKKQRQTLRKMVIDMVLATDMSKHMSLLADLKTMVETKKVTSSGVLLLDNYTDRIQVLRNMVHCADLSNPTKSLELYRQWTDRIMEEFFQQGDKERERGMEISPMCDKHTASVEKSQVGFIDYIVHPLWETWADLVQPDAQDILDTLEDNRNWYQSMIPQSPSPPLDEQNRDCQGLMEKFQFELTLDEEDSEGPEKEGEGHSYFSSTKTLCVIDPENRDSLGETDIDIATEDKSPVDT
Glucocorticoid receptor (Homo sapiens), sequence (P04150 whole entry, looked up): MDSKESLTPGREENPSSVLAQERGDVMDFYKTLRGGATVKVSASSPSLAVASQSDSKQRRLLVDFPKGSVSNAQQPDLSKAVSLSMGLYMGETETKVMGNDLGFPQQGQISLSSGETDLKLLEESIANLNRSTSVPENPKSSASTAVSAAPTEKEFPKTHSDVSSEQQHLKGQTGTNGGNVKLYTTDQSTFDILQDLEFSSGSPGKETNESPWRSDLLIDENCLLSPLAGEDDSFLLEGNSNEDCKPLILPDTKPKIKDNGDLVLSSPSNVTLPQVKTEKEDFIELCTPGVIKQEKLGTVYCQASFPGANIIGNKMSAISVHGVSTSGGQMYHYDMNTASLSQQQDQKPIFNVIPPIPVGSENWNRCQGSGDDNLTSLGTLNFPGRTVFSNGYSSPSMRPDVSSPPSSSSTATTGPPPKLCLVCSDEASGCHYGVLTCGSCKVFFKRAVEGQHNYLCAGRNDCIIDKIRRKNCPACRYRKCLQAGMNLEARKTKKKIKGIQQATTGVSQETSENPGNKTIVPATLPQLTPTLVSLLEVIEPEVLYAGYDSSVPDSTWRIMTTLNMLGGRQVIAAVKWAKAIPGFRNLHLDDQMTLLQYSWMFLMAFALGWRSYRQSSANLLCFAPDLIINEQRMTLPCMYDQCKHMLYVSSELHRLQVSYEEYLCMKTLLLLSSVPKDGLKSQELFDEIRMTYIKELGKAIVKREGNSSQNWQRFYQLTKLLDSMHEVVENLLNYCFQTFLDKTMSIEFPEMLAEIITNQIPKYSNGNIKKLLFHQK
Vitamin D3 receptor (Homo sapiens), sequence (P11473 whole entry, looked up): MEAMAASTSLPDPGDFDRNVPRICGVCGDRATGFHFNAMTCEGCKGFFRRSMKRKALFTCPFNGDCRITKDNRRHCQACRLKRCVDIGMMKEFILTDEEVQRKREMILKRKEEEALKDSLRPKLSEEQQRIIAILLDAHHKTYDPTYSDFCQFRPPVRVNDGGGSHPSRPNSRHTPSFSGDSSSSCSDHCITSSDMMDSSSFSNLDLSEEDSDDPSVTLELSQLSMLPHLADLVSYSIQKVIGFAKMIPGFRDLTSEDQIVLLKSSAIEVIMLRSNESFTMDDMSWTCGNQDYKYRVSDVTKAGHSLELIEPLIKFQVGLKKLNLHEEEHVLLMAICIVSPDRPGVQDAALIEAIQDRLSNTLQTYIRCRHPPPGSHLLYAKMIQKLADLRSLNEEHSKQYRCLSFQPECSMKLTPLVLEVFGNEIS
Bile acid receptor (Homo sapiens), sequence (Q96RI1 whole entry, looked up): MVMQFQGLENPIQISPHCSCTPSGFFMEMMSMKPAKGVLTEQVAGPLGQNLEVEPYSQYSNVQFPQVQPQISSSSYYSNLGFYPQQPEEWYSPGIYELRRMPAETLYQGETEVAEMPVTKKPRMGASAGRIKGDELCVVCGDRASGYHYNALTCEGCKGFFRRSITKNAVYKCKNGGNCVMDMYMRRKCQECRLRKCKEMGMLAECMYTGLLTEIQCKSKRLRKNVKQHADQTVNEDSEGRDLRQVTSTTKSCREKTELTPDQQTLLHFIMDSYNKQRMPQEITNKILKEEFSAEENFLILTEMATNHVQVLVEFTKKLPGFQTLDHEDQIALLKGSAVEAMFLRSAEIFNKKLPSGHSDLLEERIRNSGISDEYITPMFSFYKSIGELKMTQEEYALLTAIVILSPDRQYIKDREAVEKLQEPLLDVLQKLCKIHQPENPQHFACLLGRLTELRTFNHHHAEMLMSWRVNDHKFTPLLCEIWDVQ
Cytochrome P450 2D6 (Homo sapiens), sequence (P10635 whole entry, looked up): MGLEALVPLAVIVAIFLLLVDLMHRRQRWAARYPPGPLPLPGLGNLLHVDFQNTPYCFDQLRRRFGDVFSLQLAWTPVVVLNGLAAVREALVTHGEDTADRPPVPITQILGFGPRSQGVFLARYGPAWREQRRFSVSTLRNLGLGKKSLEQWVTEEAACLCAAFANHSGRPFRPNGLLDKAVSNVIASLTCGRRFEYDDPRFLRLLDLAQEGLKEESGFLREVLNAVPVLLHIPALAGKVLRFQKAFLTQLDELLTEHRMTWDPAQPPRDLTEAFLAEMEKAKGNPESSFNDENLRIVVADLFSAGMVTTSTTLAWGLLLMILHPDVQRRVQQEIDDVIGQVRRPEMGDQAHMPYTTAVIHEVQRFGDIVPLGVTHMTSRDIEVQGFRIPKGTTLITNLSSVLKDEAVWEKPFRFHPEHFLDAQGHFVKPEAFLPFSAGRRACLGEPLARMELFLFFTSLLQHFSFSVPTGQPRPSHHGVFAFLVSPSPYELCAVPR

O=C1NCCN1Cc1ccc(Cl)nc1
inactive: activation [1] 5.64% | Potency [2] | Potency [3] | Potency [5] | Potency [6] | activation [7] -1.02% | outcome [8]
-14.3%: max response [4]

CCOP(=S)(OCC)Oc1ncn(-c2ccccc2)n1
1.15%: max response [4]
inactive: activation [1] 5.78% | Potency [2] | Potency [3] | activation [9] 2.14% | Potency [5] | outcome [10] | activity change % (negative = inhibition) [11] 4.61% | Potency [6] | activation [7] 2.03%

CNC(=O)[C@@H]1C[C@H]1[C@@H](NP(=O)(c1ccccc1)c1ccccc1)c1ccccc1
inactive: outcome [12] | outcome [13]

COC(=O)[C@@]1(Cc2ccccc2)[C@H]2c3cc(C(=O)N(C)C)n(C)c3C[C@H]2CN1C(=O)c1ccccc1
inactive: outcome [12] | outcome [13]

CCOP(=O)(OCC)SCSC(C)(C)C
5.82%: max response [4]
inactive: activation [1] 3.02% | Potency [2] | Potency [3] | activation [14] -2.2% | Potency [5] | outcome [10] | activity change % (negative = inhibition) [11] -1.18% | Potency [6] | activation [7] -3.03% | outcome [8]

CC1CC(C)C(=O)[C@H](C(O)CC2CC(=O)NC(=O)C2)C1 (some centres undefined)
inactive: Potency [15] | Potency [16]

FC(F)(F)c1ccc(OCCCOc2c(Cl)cc(OCC=C(Cl)Cl)cc2Cl)nc1
inactive: activation [1] -16.8% | Potency [2] | Potency [3] | activation [9] -2.38% | activation [14] 9.84% | Potency [5] | outcome [10] | activation [7] 0.158% | outcome [8]
-4.25%: max response [4]

COC(=O)[C@@H]1C[C@@H]1[C@@H](NP(=O)(c1ccccc1)c1ccccc1)c1ccccc1
inactive: outcome [12] | outcome [13]

CCN1C[C@@]2(COC)[C@H](O)C[C@H](OC)[C@@]34[C@@H]5C[C@@]6(O)[C@H](OC(=O)c7ccccc7)[C@H]5[C@@](OC(C)=O)([C@H]([C@@H](OC)[C@H]23)[C@H]14)[C@H](O)[C@@H]6OC
inactive: outcome [12] | Potency [17] | Potency [18]

CCCc1cc2c(n1Cc1ccco1)C(C)C1CN(C(=O)c3ccccc3)C(C)(C(=O)OC)C21 (centres undefined)
inactive: outcome [12] | outcome [13]

C[C@@H]1O[C@H](O[C@H]2C[C@@H](O)[C@]3(CO)[C@H]4[C@H](O)C[C@]5(C)[C@@H](C6=CC(=O)OC6)CC[C@@]5(O)[C@H]4CC[C@]3(O)C2)[C@@H](O)[C@H](O)[C@H]1O
inactive: outcome [12] | Potency [17] | Potency [18]

O=P(N[C@@H](c1ccccc1)[C@@H]1C[C@H]1CO)(c1ccccc1)c1ccccc1
inactive: outcome [12]

C[C@@]1([C@@H](NP(=O)(c2ccccc2)c2ccccc2)c2ccccc2)C[C@H]1CCO
inactive: outcome [12] | Potency [20]
active: Potency [19] 7.94 µM

CCCC1COC(Cn2cncn2)(c2ccc(Cl)cc2Cl)O1 (centres undefined)
inactive: activation [1] -7.53% and -11.8% | Potency [2] | Potency [3] | activation [9] 0.69% | activation [14] 4.96% and -1.29% | Potency [5] | outcome [10] | activity change % (negative = inhibition) [11] 12.9% and 0.314% | activation [7] -0.905% and -2.64%
10.7%: max response [4]
